The source made the active and inactive calls.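 The calls were made as follows: active = compounds whose fitted potency in the phosphatase confirmation test is under 20 µM; inconclusive = potency fitted but weaker than 20 µM; inactive = no potency could be fitted.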

Sequence of Protein phosphatase EYA2 (Homo sapiens) (O00167 whole entry, looked up): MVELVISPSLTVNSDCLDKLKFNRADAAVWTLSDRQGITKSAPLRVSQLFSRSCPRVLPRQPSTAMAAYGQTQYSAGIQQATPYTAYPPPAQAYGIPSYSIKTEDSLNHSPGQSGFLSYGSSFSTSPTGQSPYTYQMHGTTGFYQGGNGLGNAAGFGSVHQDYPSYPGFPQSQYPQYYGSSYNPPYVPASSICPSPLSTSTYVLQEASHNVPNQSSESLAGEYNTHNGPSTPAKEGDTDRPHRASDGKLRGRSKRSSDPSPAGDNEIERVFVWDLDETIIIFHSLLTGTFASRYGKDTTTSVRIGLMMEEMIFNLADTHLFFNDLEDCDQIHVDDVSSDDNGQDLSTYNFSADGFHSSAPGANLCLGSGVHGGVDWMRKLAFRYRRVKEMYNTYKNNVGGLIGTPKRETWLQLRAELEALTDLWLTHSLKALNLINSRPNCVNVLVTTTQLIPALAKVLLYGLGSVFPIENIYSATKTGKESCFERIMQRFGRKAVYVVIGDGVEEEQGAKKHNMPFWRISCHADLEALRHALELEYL

In this assay the target is Protein phosphatase EYA2 (Homo sapiens) (UniProt O00167). The experiment in a line: Inhibitors of Eya2ED: Hit Confirmation in Malachite Green Secondary Assay. Particulars: phosphopeptide, malachite green absorbance. The text has this:
The Eya proteins (Eya1-4) were originally identified as essential co-activators of the Six1 transcription factor. […] Knockdown of Six1 decreases cancer cell proliferation and metastases in several different cancer models. […] A fluorescence-based HTS assay has been perfomed against the Molecular Libraries Small Molecule Repository (MLSMR) and has the AID 488837 in this database. In order to confirm the hits obtained from the primary screen several follow-up screens have been/will be carried out. This secondary screen uses a different substrate and a different detection method and will help eliminate false positives obtained from the primary screen. More specifically, this assay measures phosphatase activity by measuring inorganic phosphate, the product of the hydrolysis of the phosphate group on the protein substrate. The inorganic phosphate is detected with malachite green, which in strongly acid conditions, produces a complex which is green and is detected by absorbance. NIH Chemical Genomics Center [NCGC] NIH Molecular Libraries Probe Centers Network [MLPCN] MLPCN Grant: DA030559-01 Assay Submitter (PI): Rui Zhao, University of Colorado, Denver
Phospatase assay (25ul) was carried out in transparent, 96-well, half-area microplates. […] After 20 minute incubation at room temperature, the absorbance was read at 620nm using a Spectramax PLUS 384 plate reader by Molecular Devices. […]
Consider `CCNC(=S)NNC(=O)c1csc2ccccc12`, for which the Potency was 16.8 µM (active).

The values above are taken from PubChem BioAssay AID540357 (National Center for Advancing Translational Sciences (NCATS), 2011).
